PubChem BioAssay (Tox21)
Inconclusive results are not listed. The source made the active and inactive calls. Unless noted, calls follow the shape of the full dose curve.

Columns and labels:
[1] = qHTS assay to identify small molecule antagonists of the sonic hedgehog signaling (Shh) pathway (AID 1259369); also: nearly all actives have a fitted effect of over 45% in size
How it was run: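 Cells are plated and held 4hr at 37 C, compounds (DMSO) are pinned in, conditioned medium is added to stimulate the pathway, and after 24hr luciferase reagent is added for 30min before luminescence is read.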

[2] = target: Estrogen receptor beta (Homo sapiens) (UniProt Q92731); assay: qHTS assay to identify small molecule agonists of the estrogen receptor beta (ER-beta) signaling pathway (AID 1259377; active = well fitted activation curve with a large enough effect in the signal ratio in the repeat runs, not every such curve was filed as active; the % refers to the signal ratio)
How it was run: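 Reporter cells (HEK293T, ER-beta-UAS-bla) receive compounds or DMSO after a 6 hr pre-incubation. They then incubate 16 hr at 37C/5% CO2, and fluorescence from LiveBLAzer B/G substrate is measured after 2 hours at room temperature.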

[3] = target: Estrogen receptor beta (Homo sapiens) (UniProt Q92731); assay: qHTS assay to identify small molecule antagonists of the estrogen receptor beta (ER-beta) signaling pathway (AID 1259378; active = well fitted inhibition curve with a large enough effect in the signal ratio in the repeat runs, not every such curve was filed as active; the % refers to the signal ratio)
How it was run: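 ER-beta-UAS-bla HEK293T cells in 2% charcoal-stripped FBS medium treated with compound plus 1nM final 17-beta-estradiol for 16 hr at 37C. Beta-lactamase reporter read by FRET substrate fluorescence after 2 hours at room temperature.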

[4] = qHTS assay to identify small molecule agonists of the androgen receptor (AR) signaling pathway in the presence of an antagonist - cell viability counter screen (AID 1259379; active = well fitted curve in the direction sought with a large enough effect in the repeat runs; an effect the other way counts as inactive or inconclusive;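 also: MDA-kb2 human breast cancer cells carrying an MMTV luciferase reporter; series mostly up to about 92 µM; nearly all actives have a fitted effect of over 25% in size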)
How it was run: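 Cytotoxicity is assessed by CellTiter-Fluor in MDA-kb2 cells carrying an MMTV-driven luciferase reporter. Cells receive 3.0uM nilutamide plus compounds at 15 concentrations and incubate 16 hr at 37C without CO2 before fluorescence reading.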

[5] = qHTS assay to identify small molecule agonists of the estrogen receptor beta (ER-beta) signaling pathway - cell viability counter screen (AID 1259380; active = well fitted curve in the direction sought with a large enough effect in the repeat runs; an effect the other way counts as inactive or inconclusive; also: nearly all actives have a fitted effect of over 30% in size)
How it was run: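 Cytotoxicity is measured in parallel with the reporter screen: after 16 hr compound exposure at 37C and a 2 hr LiveBLAzer step, CellTiter-Glo is added to the same ER-beta-UAS-bla HEK293T wells and luminescence read after 30 min.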

[6] = qHTS assay to identify small molecule antagonists of the estrogen receptor beta (ER-beta) signaling pathway - cell viability counter screen (AID 1259382; active = well fitted curve in the direction sought with a large enough effect in the repeat runs; an effect the other way counts as inactive or inconclusive; also: series mostly up to about 92 µM; nearly all actives have a fitted effect of over 55% in size)
How it was run: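 Cytotoxicity counter screen multiplexed with the beta-lactamase antagonist assay: GripTite HEK293T ER-beta-bla cells were treated 16 hr with test chemicals in the presence of 1nM 17-beta-estradiol, and viability was measured by CellTiter-Glo.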

[7] = target: Estrogen receptor (Homo sapiens) (UniProt P03372); assay: qHTS assay to identify small molecule agonists of the estrogen receptor alpha (ER-alpha) signaling pathway in the presence of an antagonist (AID 1259383); also: top concentration of the series differs between compounds; nearly all actives have a fitted effect of over 15% in size
How it was run: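 Agonist-mode confirmation in the presence of the ER antagonist ICI-182,780 at 10.0nM final. Breast-derived VM7Luc4E2 reporter cells were exposed to compounds for 22hr, and ERE-driven luciferase was quantified by luminescence.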

[8] = qHTS assay to identify small molecule agonists or antagonists of the thyroid stimulating hormone receptor (TSHR) signaling pathway - wild type cell line counter screen (AID 1259384)
How it was run: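 Wild-type Hek293 cells, 800/well, 18 h at 37C, then compound with Ro20-1724 for 30 min RT. cAMP by HTRF (cAMP-d2/anti-cAMP cryptate), 1 h RT, fluorescence read. 15 concentrations, triplicates.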

[9] = target: Thyrotropin receptor (Homo sapiens) (UniProt P16473); assay: qHTS assay to identify small molecule antagonists of the thyroid stimulating hormone receptor (TSHR) signaling pathway (AID 1259385); also: nearly all actives have a fitted effect of over 20% in size
How it was run: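 TSHR-HEK293 cells (800/well) plated 18 h, then compounds with Ro20-1724 and TSH at 1.5 ng/mL final, 30 min at room temperature. cAMP quantified by HTRF (cAMP-d2/anti-cAMP-cryptate, 1 h); 15 concentrations in triplicate.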

[10] = qHTS assay to identify small molecule agonists of the estrogen receptor alpha (ER-alpha) signaling pathway in the presence of an antagonist - cell viability counter screen (AID 1259386; active = well fitted curve in the direction sought with a large enough effect in the repeat runs; an effect the other way counts as inactive or inconclusive;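 also: series mostly up to about 92 µM; cells exposed to compounds for 22 h at 37 °C before the viability read; nearly all actives have a fitted effect of over 30% in size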)
How it was run: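 Cytotoxicity was measured in parallel with the ERE-luciferase agonist screen, in the same wells. The cells were VM7Luc4E2, which endogenously express ER-alpha, and treatment was with compounds plus 10.0nM ICI-182,780 for 22hr.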

[11] = target: Progesterone receptor (Homo sapiens) (UniProt P06401); assay: qHTS assay to identify small molecule agonists of the progesterone receptor (PR) signaling pathway (AID 1346784); also: nearly all actives have a fitted effect of over 30% in size
How it was run: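 Reporter assay, GripTite PR-UAS-bla HEK 293T cells: 16 hr exposure to DMSO-dissolved compounds at 37C, 5% CO2, in steroid-depleted (2% charcoal-stripped FBS) medium; beta-lactamase measured by FRET fluorescence.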

[12] = target: Progesterone receptor (Homo sapiens) (UniProt P06401); assay: qHTS assay to identify small molecule antagonists of the progesterone receptor (PR) signaling pathway (AID 1346795; active = well fitted inhibition curve with a large enough effect in the signal ratio in the repeat runs, not every such curve was filed as active; the % refers to the signal ratio)
How it was run: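 Stimulus R5020 at 1 nM final; cells HEK293T PR-UAS-bla; medium with 2% charcoal-stripped FBS; compound exposure 16 hr at 37C, 5% CO2; detection by FRET beta-lactamase substrate, 2 hr, room temperature.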

[13] = qHTS assay to identify small molecule antagonists of the progesterone receptor (PR) signaling pathway - cell viability counter screen (AID 1346798; active = well fitted curve in the direction sought with a large enough effect in the repeat runs; an effect the other way counts as inactive or inconclusive; also: series mostly up to about 92 µM; nearly all actives have a fitted effect of over 50% in size)
How it was run: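 In the same plates used for the beta-lactamase readout, cell viability of compound- and R5020-treated PR-UAS-bla HEK293T cells (16 hr, 37C) was assessed by CellTiter-Glo luminescence.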

[14] = qHTS assay to identify small molecule agonists of the progesterone receptor (PR) signaling pathway - cell viability counter screen (AID 1346799); also: nearly all actives have a fitted effect of over 45% in size
How it was run: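 Multiplexed viability read: CellTiter-Glo luminescence, 30 min RT, following LiveBLAzer FRET measurement on PR-UAS-bla HEK293T cells exposed to compounds 16 hr.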

[15] = qHTS assay to identify small molecule antagonists of the TGF-beta/Smad signaling pathway - cell viability counter screen (AID 1346824; active = well fitted curve in the direction sought with a large enough effect in the repeat runs; an effect the other way counts as inactive or inconclusive; also: nearly all actives have a fitted effect of over 50% in size)
How it was run: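 SBE-bla HEK 293T cells, incubated overnight, then compound plus 0.25 ng/mL TGF-beta1 (stock added) for 5 hr at 37 C. Viability was read in the same wells by CellTiter-Glo luminescence after 30 min at room temperature.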

[16] = qHTS assay to identify small molecule agonists of the TGF-beta/Smad signaling pathway - cell viability counter screen (AID 1346829; active = well fitted curve in the direction sought with a large enough effect in the repeat runs; an effect the other way counts as inactive or inconclusive; also: top concentration of the series differs between compounds; nearly all actives have a fitted effect of over 45% in size)
How it was run: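 SBE-bla HEK 293T cells plated overnight, compound exposure 5 hr at 37 C. Viability read in the same wells by CellTiter-Glo luminescence after 30 min at room temperature, following the beta-lactamase read.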

[17] = qHTS assay to identify small molecule agonists of the TGF-beta/Smad signaling pathway (AID 1346859; active = well fitted activation curve with a large enough effect in the signal ratio in the repeat runs, not every such curve was filed as active; the % refers to the signal ratio; also: series mostly up to about 77 µM)
How it was run: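 Screening used HEK 293T SBE-bla cells at 4,000/well. Test agents: 5 hr, 37 C. Detection: FRET substrate, 2 hr RT, then excitation 405 nm with emissions at 460 and 530 nm.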

[18] = target: Thyrotropin-releasing hormone receptor (Homo sapiens) (UniProt P34981); assay: qHTS assay to identify small molecule antagonists of the thyrotropin-releasing hormone receptor (TRHR) signaling pathway (AID 1346877; active = well fitted inhibition curve with a large enough effect in the repeat runs, not every such curve was filed as active; also: series mostly up to about 51 µM)
How it was run: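 Antagonism is measured as suppression of the calcium response to 1 nM TRH in TRHR-HEK293 cells that have been dye-loaded for 2 h at 37 °C after overnight plating. Each compound is tested at 15 concentrations in triplicate.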

[19] = target: Thyrotropin-releasing hormone receptor (Homo sapiens) (UniProt P34981); assay: qHTS assay to identify small molecule agonists of the thyrotropin-releasing hormone receptor (TRHR) signaling pathway (AID 1346891); also: series mostly up to about 58 µM
How it was run: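 Readout was intracellular calcium fluorescence in TRHR-Hek293 cells. Cells were incubated 18 h, dye-loaded 2 h at 37 °C, and treated with compound in agonist mode.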

[20] = target: Androgen receptor (Homo sapiens) (UniProt P10275); assay: qHTS assay to identify small molecule agonists of the androgen receptor (AR) signaling pathway in the presence of an antagonist (AID 1259381); also: nearly all actives have a fitted effect of over 15% in size
How it was run: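 Agonist-mode confirmation screen: human MDA-kb2 cells stably expressing luciferase under an MMTV promoter bearing AR and GR response elements, co-treated with 3.0uM nilutamide (final). Luminescence measured after 16hr compound incubation.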

Measured: Potency

Androgen receptor (Homo sapiens), sequence (P10275 whole entry, looked up): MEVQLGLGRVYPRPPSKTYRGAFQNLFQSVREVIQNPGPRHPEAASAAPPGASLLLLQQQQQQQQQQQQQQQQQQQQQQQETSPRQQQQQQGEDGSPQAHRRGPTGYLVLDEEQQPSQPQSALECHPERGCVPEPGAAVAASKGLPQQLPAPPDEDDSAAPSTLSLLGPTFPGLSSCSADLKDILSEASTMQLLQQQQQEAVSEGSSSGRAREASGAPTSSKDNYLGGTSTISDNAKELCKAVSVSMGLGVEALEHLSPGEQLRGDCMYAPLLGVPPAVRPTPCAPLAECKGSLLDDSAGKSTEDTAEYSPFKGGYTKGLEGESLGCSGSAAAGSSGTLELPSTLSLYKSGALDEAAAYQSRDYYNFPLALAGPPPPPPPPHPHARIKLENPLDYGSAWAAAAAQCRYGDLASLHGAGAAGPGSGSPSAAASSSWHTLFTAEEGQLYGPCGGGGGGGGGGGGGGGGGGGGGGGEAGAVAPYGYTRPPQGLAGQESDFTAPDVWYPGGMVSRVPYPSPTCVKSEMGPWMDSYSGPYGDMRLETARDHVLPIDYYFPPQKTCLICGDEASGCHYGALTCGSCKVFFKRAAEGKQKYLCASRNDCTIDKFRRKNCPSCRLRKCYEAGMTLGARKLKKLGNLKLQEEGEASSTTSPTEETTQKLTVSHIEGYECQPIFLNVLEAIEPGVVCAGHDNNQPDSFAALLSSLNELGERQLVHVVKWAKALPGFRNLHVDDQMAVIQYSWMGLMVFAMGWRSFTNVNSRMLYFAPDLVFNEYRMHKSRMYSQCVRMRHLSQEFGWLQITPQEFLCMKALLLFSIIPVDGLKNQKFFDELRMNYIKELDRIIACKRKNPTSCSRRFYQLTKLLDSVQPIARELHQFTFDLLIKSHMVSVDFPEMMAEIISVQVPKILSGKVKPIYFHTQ
Thyrotropin-releasing hormone receptor (Homo sapiens), sequence (P34981 whole entry, looked up): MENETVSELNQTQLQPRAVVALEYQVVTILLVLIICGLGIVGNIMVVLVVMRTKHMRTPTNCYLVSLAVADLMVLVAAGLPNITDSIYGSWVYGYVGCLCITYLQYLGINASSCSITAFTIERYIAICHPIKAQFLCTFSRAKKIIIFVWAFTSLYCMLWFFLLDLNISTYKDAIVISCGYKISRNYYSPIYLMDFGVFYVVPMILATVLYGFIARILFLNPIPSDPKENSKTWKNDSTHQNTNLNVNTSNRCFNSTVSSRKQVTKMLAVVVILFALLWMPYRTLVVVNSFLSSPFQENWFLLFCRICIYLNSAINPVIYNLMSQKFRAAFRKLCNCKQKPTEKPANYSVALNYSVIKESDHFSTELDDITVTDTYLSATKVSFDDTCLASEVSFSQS
Progesterone receptor (Homo sapiens), sequence (P06401 whole entry, looked up): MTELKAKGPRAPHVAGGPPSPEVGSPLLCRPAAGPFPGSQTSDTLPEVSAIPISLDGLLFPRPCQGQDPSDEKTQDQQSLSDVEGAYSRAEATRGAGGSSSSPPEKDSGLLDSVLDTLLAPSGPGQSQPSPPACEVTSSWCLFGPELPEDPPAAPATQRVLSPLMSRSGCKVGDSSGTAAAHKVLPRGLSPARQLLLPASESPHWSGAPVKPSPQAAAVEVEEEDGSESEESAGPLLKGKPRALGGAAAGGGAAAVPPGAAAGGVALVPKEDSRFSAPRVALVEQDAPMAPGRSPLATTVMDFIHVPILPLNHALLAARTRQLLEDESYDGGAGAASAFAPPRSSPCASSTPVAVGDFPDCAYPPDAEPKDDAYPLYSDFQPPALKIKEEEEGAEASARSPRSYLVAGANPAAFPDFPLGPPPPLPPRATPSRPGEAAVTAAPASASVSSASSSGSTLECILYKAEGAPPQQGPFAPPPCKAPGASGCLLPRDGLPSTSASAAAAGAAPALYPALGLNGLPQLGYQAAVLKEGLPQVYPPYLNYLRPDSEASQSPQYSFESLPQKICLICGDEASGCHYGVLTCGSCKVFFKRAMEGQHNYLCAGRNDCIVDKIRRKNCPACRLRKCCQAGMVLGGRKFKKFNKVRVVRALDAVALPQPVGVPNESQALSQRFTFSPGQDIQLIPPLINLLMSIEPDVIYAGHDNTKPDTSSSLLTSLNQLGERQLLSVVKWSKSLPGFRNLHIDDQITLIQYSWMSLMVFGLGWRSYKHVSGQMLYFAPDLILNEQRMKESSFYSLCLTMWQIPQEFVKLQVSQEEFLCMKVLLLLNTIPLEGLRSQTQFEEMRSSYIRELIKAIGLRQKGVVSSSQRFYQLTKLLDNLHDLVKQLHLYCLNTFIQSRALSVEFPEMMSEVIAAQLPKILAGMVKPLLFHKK
Estrogen receptor (Homo sapiens), sequence (P03372 whole entry, looked up): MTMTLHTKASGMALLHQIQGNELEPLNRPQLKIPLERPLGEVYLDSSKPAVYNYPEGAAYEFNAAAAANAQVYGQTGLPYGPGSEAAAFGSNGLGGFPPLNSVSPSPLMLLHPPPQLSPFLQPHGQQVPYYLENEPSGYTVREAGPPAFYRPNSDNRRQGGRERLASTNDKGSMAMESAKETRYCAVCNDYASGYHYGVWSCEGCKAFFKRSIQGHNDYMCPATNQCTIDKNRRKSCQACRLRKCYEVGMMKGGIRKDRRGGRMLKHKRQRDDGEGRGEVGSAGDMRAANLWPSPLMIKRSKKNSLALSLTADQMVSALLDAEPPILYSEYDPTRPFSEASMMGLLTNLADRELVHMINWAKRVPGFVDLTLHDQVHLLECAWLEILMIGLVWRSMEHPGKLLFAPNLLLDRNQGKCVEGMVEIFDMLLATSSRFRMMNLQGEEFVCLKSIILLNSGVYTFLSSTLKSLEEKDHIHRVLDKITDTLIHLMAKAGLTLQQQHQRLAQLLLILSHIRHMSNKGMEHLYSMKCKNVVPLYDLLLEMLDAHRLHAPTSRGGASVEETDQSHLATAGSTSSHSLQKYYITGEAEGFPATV
Estrogen receptor beta (Homo sapiens), sequence (Q92731 whole entry, looked up): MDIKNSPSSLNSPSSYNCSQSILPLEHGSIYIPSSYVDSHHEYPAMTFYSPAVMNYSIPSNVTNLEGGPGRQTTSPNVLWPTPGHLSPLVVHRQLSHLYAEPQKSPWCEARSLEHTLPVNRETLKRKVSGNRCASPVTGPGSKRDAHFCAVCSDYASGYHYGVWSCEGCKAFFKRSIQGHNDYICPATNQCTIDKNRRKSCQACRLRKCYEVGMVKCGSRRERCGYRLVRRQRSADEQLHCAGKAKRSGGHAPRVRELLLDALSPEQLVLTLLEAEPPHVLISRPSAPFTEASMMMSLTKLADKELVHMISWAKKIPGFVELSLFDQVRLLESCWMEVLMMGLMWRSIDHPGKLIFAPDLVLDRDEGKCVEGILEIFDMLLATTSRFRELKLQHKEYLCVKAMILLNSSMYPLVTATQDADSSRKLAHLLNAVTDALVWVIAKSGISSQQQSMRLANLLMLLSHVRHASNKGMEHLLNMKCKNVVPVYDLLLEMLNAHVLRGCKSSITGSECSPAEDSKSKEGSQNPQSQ
Thyrotropin receptor (Homo sapiens), sequence (P16473 whole entry, looked up): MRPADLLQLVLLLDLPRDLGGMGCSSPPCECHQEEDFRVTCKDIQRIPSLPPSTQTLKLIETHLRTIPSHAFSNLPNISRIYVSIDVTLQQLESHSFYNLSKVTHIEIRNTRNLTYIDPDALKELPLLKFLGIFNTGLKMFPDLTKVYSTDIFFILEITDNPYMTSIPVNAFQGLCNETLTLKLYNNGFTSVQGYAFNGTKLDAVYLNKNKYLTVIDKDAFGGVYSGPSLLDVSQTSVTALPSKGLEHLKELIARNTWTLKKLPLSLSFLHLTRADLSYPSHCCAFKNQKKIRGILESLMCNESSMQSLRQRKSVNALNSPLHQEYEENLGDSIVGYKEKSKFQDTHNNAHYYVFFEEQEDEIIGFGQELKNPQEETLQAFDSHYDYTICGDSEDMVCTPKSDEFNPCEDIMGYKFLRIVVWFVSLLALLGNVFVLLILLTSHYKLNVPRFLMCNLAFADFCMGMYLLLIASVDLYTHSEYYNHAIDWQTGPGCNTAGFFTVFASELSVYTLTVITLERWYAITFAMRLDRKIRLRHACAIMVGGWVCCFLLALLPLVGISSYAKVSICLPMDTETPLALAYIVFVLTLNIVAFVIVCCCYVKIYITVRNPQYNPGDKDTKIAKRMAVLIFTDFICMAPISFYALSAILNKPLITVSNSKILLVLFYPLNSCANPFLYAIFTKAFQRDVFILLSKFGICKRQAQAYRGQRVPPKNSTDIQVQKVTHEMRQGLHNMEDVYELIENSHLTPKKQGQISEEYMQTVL

NC(=O)OCCCc1ccccc1
not listed: [20]
inactive: all other assays above

O=C/C=C/c1ccco1
not listed: [8] | [9]
inactive: all other assays above

CN(C)C(=O)Oc1cc(OC(=O)N(C)C)cc(C(O)CNC(C)(C)C)c1 (stereo unspecified)
not listed: [13]
inactive: all other assays above

CC1NCCOC1c1ccccc1 (stereo unspecified)
not listed: [20]
inactive: all other assays above

CC(O)CCl (stereo unspecified)
not listed: [18] | [19] | [20]
inactive: all other assays above

CC[C@@H](CO)NC(=O)[C@@H]1C=C2c3cccc4[nH]cc(c34)C[C@H]2N(C)C1
not listed: [14]
inactive: all other assays above

CCC(C)(C#N)N=NC(C)(C#N)CC (stereo unspecified)
inactive: all assays above

COc1ccc(C=O)cc1O
inactive: all assays above
